Here are results for 69 compounds from PubChem BioAssay AID761 (NMMLSC, 2007).

Molecules are shown by their SMILES. Screen size: about 190,000 compounds; about 400 (0.21%) were called active. Another 2% or so got no clear call; they are omitted. For the sample, actives were picked, then their nearest neighbours and some compounds at random. Values without a mark were called inactive.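 Rule for the calls: active = percent activity GTP binding at least 20 points away from the 100% baseline, either down as inhibitor or up as activator; inconclusive = compound flagged as likely green fluorescent from well-wide comparison; inactive = the rest.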

The target in this assay is Cell division control protein 42 homolog (Homo sapiens) (UniProt P60953). Description: modulators of GTP binding to wildtype Cdc42, primary screen, biochemical, multiplex bead flow cytometry, Bodipy-GTP (AID 761).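 Note: median bead fluorescence of bound Bodipy-FL-GTP at 100 nM; 0% = excess unlabeled GTP control and 100% = no compound control; below 100% means less GTP binding so inhibitor and above means activator.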 Conditions: GST-Cdc42 beads, at 10 µM, actives lie on both sides. In general terms: Flow cytometry measures light scatter and fluorescence of single cells or particles in a stream.
Sequence of Cell division control protein 42 homolog (Homo sapiens) (P60953 whole entry, looked up): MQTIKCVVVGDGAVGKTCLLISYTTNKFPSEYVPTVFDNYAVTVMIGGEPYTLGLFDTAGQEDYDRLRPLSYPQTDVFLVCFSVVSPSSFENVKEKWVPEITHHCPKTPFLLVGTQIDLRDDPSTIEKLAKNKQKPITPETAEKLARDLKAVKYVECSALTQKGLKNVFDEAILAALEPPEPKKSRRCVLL
As for `CN(CC(=O)Nc1ccccc1[N+](=O)[O-])Cc1ccc(Br)cc1`, the percent activity (GTP binding) is 98%. To `COc1c(F)c(F)c(C(=O)O)c(Nc2ccccc2C)c1F` belongs 100%; to `C/C(Cn1nnc2ccccc21)=N\OC(=O)c1cc(F)c(F)cc1Cl`, 89%. Take `CCN(C(=O)COC(=O)/C=C/c1nc2ccccc2s1)C1CCS(=O)(=O)C1` (centres undefined): the percent activity (GTP binding) was 93%. To `COc1cccc(NC(=O)CC2C(=O)NCCN2C(=S)Nc2ccc(F)cc2)c1` (centres undefined) belongs 97%; to `Cc1cc(NC(=O)CSc2nccn2-c2ccc([N+](=O)[O-])cc2)no1`, 96%; to `Cc1c(C(N)=O)sc2ncn(CCOc3ccccc3)c(=O)c12`, 89%. In the case of `CC1(C)CC(=O)CC2(C1)NCC(c1ccccc1Cl)c1c2[nH]c2ccccc12` (centres undefined), the percent activity (GTP binding) is 96%. To `CN1CCN(c2nc(Nc3ccc(O)cc3)nc3ccccc23)CC1` belongs 95%; to `COc1cccc(-n2nc(C(=O)N3CCN(Cc4ccccc4)CC3)c3ccccc3c2=O)c1`, 96%. For `COc1ccc(NC(=O)c2c(SC)nsc2SC)cc1`, the percent activity (GTP binding) is 105%. For `O=C(O)c1n[nH]nc1-c1ccccc1` the value was 99%; for `Cc1ccc2c(c1)C1CN(C)CCC1N2C(=S)Nc1ccc(Cl)cc1Cl` (centres undefined), 97%; for `O=C(/C=C/c1ccccc1)Oc1coc(CSc2ncccn2)cc1=O`, 91%. For the compound `COc1ccc(C(=O)C2CCCN(C(=O)c3cc4nc(C)cc(C)n4n3)C2)cc1F` (centres undefined), the percent activity (GTP binding) is 99%. For `O=C(NNc1cc(Cl)ccc1Cl)c1cccnc1Cl` the value was 97%; for `O=C1Nc2cc(Cl)c(Cl)cc2N(O)N1c1ccccc1Cl`, 92%; for `Cc1cc(N/N=C/c2ccccc2F)c2ccccc2n1`, 96%. For `Cc1cc(N2CCN(C)CC2)nc2ccc(NC(=S)N3CCOCC3)cc12` the value was 96%. For `O=C(/C=C/c1ccc(Cl)cc1Cl)c1cccnc1`, the percent activity (GTP binding) was 88%. For `COc1ccccc1CN(C)c1nnnn1-c1ccccc1` the value was 102%; for `CCCCN(C(=O)COc1ccc(NC(C)=O)cc1)C1CCS(=O)(=O)C1` (centres undefined), 96%; for `Cc1cccc(NC(=O)CSc2nc3[nH]ncc3c(=O)[nH]2)c1`, 97%. As for `CC(=O)N1CCc2cc(Br)cc(S(=O)(=O)CCC(=O)Nc3c(C)n(C)n(-c4ccccc4)c3=O)c21`, the percent activity (GTP binding) was 100%.

With `O=C(NCc1ccco1)C(=O)c1cn(CC(=O)N2CCCCCC2)c2ccccc12`, the percent activity (GTP binding) was 94%. To `Cc1ccc(Nc2c(F)c(F)c(F)c(F)c2C(=O)O)c(C)c1` belongs 134% [activator] (active).

For `OC1CCCN(c2ncnc3c2nnn3Cc2c(F)cccc2Cl)C1` (centres undefined), the percent activity (GTP binding) is 94%. `C=CCc1ccc(OCC(O)CN2CCN(Cc3ccccc3)CC2)c(OC)c1` (centres undefined): the percent activity (GTP binding) is 94%. To `CC(=O)N/N=C/c1cc2c(cc1[N+](=O)[O-])OCO2` belongs 97%; to `CC(=O)c1ccccc1NC(=O)CC1(CC(=O)O)CCCCC1`, 95%; to `O=C(O)Cc1sc(-c2ccccc2)nc1-c1cccs1`, 92%. With `CSc1nsc(SC)c1NC(=O)OC1CCCCC1`, the percent activity (GTP binding) was 35% (active).

Consider `COc1ccc(CN(C)Cc2nc3cc(OC)c(OC)cc3c(=O)[nH]2)c(OC)c1`, for which the percent activity (GTP binding) is 105%. As for `NS(=O)(=O)c1ccc(NC(=O)/C=C/c2ccccc2Cl)cc1`, the percent activity (GTP binding) was 97%. To `Cc1cccc2cc(CN(Cc3ccc4c(c3)OCO4)Cc3nnnn3C3CCCC3)c(=O)[nH]c12` belongs 94%. To `Cc1nc(N2CCC(C)CC2)c2c(C)c(C(=O)Nc3cc(F)ccc3C)sc2n1` belongs 92%. For `O=S(=O)(NC1CC1)c1ccc2c3c(cccc13)CC2` the value was 93%; for `Cc1nc([N+](=O)[O-])cn1CC(=O)Nc1ccc2c(c1)OCO2`, 94%.

Turning to `O=C(CN1CCC(O)(c2ccccc2)CC1)Nc1ccc2c(c1)OCCO2`, the percent activity (GTP binding) was 97%. For `CC(=O)NC1C(OCc2ccccc2)OC(COC(C)=O)C(OC(C)=O)C1OC(C)=O` (centres undefined) the value was 104%; for `COc1ccccc1NC(=O)C1=C(C)NC(=O)NC1c1ccc(C)s1` (centres undefined), 93%; for `CCOC(=O)c1ccc(NC2Nc3cc(C)nn3S2)cc1` (centres undefined), 95%.

Consider `CC(C)(C)c1ccc(C(=O)CSc2ncn[nH]2)cc1`, for which the percent activity (GTP binding) is 103%. To `CCC1CCCCN1C(=O)CSc1nc2c(c(=O)n(C)c(=O)n2C)n1C` (centres undefined) belongs 98%; to `O=C(COC(=O)c1ccccc1)Nc1cccc(S(=O)(=O)N2CCOCC2)c1`, 96%; to `Cn1c(N)c(C(=O)COC(=O)/C=C/c2ccc(OC(F)F)cc2)c(=O)n(C)c1=O`, 94%.

On to `O=C(CCN1CCN(C/C=C/c2ccccc2)CC1)Nc1cccc(F)c1`, for which the percent activity (GTP binding) was 98%. As to `O=C(Nc1ccc([N+](=O)[O-])cc1)C1CC12CCC2` (centres undefined), the percent activity (GTP binding) was 96%. For the compound `CCOC(=O)c1nc(Nc2ccc(C(=O)OC)cc2)c2ccccc2n1`, the percent activity (GTP binding) is 74% (active). For `CN(CCOc1ccccc1)Cc1nc2cc(Cl)ccc2c(=O)[nH]1`, the percent activity (GTP binding) is 93%. For `COc1cccc(OC)c1C(=O)OCC(=O)/C(C#N)=C(\C)N` the value was 95%.

Take `CCC(C)NCC(=O)Nc1ccc([N+](=O)[O-])cc1C(=O)Nc1ccccc1F` (centres undefined): the percent activity (GTP binding) was 98%.

For the compound `CCOC(=O)N1CCC(=NNC(N)=O)CC1`, the percent activity (GTP binding) is 102%. Regarding `Cc1ccc(CSc2nc3[nH]ncc3c(=O)[nH]2)cc1`, the percent activity (GTP binding) was 76% (active).

`COCCSc1nnc(NC(=O)c2cc(OC)c(OC)cc2[N+](=O)[O-])s1`: the percent activity (GTP binding) is 102%.

Regarding `COc1ccccc1CNC(=O)c1cc(=O)c2ccccc2o1`, the percent activity (GTP binding) is 96%. For `Cc1ccc(/C([O-])=C(/C(=S)NCc2ccco2)[n+]2ccccc2)cc1[N+](=O)[O-]` the value was 95%. On to `O=C(CC1Nc2ccccc2NC1=O)Nc1ccccc1NC(=O)CC1Nc2ccccc2NC1=O` (centres undefined), for which the percent activity (GTP binding) is 99%. For `Cc1ccc(Cl)cc1NC(=O)COC(=O)CC(C)(C)C` the value was 90%; for `CCCCCCCNc1nc(Cl)nc(NCCO)n1`, 92%; for `O=C(c1cccc([N+](=O)[O-])c1)N1CCN(C(=O)c2ccco2)CC1`, 94%. As for `CCCC(C)C(=O)NCc1ccncc1` (centres undefined), the percent activity (GTP binding) was 98%.

In the case of `COc1ccccc1N1CCN(C(=O)c2ccc(Cl)c(S(=O)(=O)N3CCCC3)c2)CC1`, the percent activity (GTP binding) is 100%. For `Cc1ccc(C(=O)OC(C)CN2CCOCC2)cc1` (centres undefined) the value was 99%. Consider `Cc1cc(C)cc(NC(=O)CSc2ccccc2)c1`, for which the percent activity (GTP binding) was 91%.

With `COc1ncnc2sc3c(c12)CCCC3`, the percent activity (GTP binding) was 103%. For `O=C(COC(=O)CCc1ccc(S(=O)(=O)N2CCOCC2)cc1)Nc1cccc(Cl)c1` the value was 97%; for `Cc1ccccc1OCCOc1ccc([N+](=O)[O-])cc1/C=N/n1cnnc1`, 95%. To `O=C(CSc1nnnn1-c1ccc(O)cc1)N1N=C(c2ccc3ccccc3c2)CC1c1ccccc1` (centres undefined) belongs 98%.
